Assay results published in PubChem BioAssay (Tox21).
Inconclusive results are not listed. A call without a number means that no potency is given here. Calls of active or inactive are those of the source. The call rests on the fitted dose curve; in most records, active means well fitted activation curve with a large enough effect; inconclusive means small, poorly fitted or top-dose-only effect; inactive means flat fitted curve, though single readings scatter.

test: qHTS assay to identify small molecule phospholipidosis (PLD) inducers (AID 1259344); details: HepG2 phospholipidosis, LipidTOX Red imaging, 24 h; series mostly up to 38.3 µM
In short: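 Read-out is LipidTOX Red fluorescence (ex 595/em 615) imaged in HepG2 cells after 24 h compound exposure at 37 C, with Hoechst nuclear counterstain (ex 352/em 461) allowing per-cell normalisation.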
Potency means the concentration at half of the fitted maximal effect.

Row | Structure (SMILES) | Potency | PLD induction
1 | CCCCCCCCCCCC[n+]1ccc2ccccc2c1 | inactive | 
2 | COc1ccc(/C=N/NC(=O)c2ccncc2)c(C(=O)O)c1OC | inactive | 
3 | COC1[C@@H](O[C@@H]2O[C@H](C)[C@@H](O[C@H]3C[C@@](C)(O)[C@H](OC(=O)CC(C)C)[C@H](C)O3)[C@H](N(C)C)[C@H]2O)[C@@H](CC=O)C[C@@H](C)[C@@H](O)/C=C/C=C/C[C@@H](C)OC(=O)C[C@H]1OC(C)=O (stereo not given in full) | inactive | 
4 | CCCCC[C@H](O)/C=C/[C@@H]1[C@@H](C/C=C\CCCC(=O)O)[C@@H](O)C[C@H]1O | inactive | 
5 | CC(=O)OCC1=C(C(=O)O)N2C(=O)[C@@H](NC(=O)Cc3ccccc3)[C@H]2SC1 | inactive | 
6 | CC(=O)Oc1cc(C(F)(F)F)ccc1C(=O)O | inactive | 
7 | CC[N+](CC)(CC)CCC(O)(c1ccccc1)C1CCCCC1 (stereo not given) | inactive | 
8 | CCN(CC)CC#CCOC(=O)C(O)(c1ccccc1)C1CCCCC1 (stereo not given) | inactive | 
9 | O.O.O.O.O.O.O.O=S(=O)([O-])[O-].[Co+2] | inactive | 
10 | CC(C)(C)C(=O)OCC(=O)[C@H]1CC[C@H]2[C@@H]3CCC4=CC(=O)CC[C@]4(C)[C@H]3CC[C@]12C | inactive | 
11 | CCc1cn([C@H]2C[C@H](O)[C@@H](CO)O2)c(=O)[nH]c1=O | inactive | 
12 | CCN(CC)CCOC[C@H]1O[C@@H](O)[C@H](OCCN(CC)CC)[C@@H](O)[C@@H]1O | inactive | 
13 | CS(=O)(=O)c1ccc([C@@H](O)[C@@H](COC(=O)CN)NC(=O)C(Cl)Cl)cc1 | inactive | 
14 | O=P(O)(O)OP(=O)(O)OP(=O)(O)O | inactive | 
15 | NCC[C@H](O)C(=O)N[C@@H]1C[C@H](N)[C@@H](O[C@H]2O[C@H](CN)CC[C@H]2N)[C@H](O)[C@H]1O[C@H]1O[C@H](CO)[C@@H](O)[C@H](N)[C@H]1O | inactive | 
16 | CNC(=O)OCc1cccc(COC(=O)NC)n1 | inactive | 
17 | CCOC(=O)Cc1ccc(-c2ccccc2)cc1 | inactive | 
18 | CCN(CC)CCNC(=O)c1ccc(NS(C)(=O)=O)cc1 |  | -0.241% [at 7.66 µM] (inactive)
19 | C=C1C(=C/C=C2\CCC[C@]3(C)[C@@H]([C@H](C)CCCC(C)C)CC[C@@H]23)C[C@@H](O)C[C@@H]1O | inactive | 
20 | CCN1CCCC1CNC(=O)c1cc(S(=O)(=O)CC)ccc1OC (stereo not given) | inactive | 

Row | Structure (SMILES) | Potency | PLD induction
21 | c1ccc(-n2cnnn2)cc1 | inactive | 
22 | CCCOC(=O)c1ccccc1O | inactive | 
23 | CC1CCCCN1CCCOC(=O)c1ccccc1 (stereo not given) | inactive | 
24 | C=CC(N)CCC(=O)O (stereo not given) | inactive | 
25 | CCCC(CCC)C(=O)OC1C[C@H]2CC[C@@H](C1)[N+]2(C)C (stereo not given in full) | inactive | 
26 | COc1c(O)cc2c(c1O)[C@@H]1O[C@H](CO)[C@@H](O)[C@H](O)[C@H]1OC2=O | inactive | 
27 | C[S+](CC[C@H](N)C(=O)O)C[C@H]1O[C@@H](n2cnc3c(N)ncnc32)[C@H](O)[C@@H]1O (stereo not given in full) | inactive | 
28 | CNCCC=C1c2ccccc2CCc2ccccc21 | 10 µM (active) | 
29 | O=C(O)/C=C/C(O)c1ccc(Cl)cc1 (stereo not given) | inactive | 
30 | O=C[C@H](O)[C@@H](O)[C@@H](O)[C@H](O)CO | inactive | 
31 | CCC1OC(=O)C[C@@H](O)[C@H](C)[C@@H](O[C@@H]2O[C@H](C)C[C@H](N(C)C)[C@H]2O)[C@@H](CC=O)C[C@@H](C)C(=O)/C=C/[C@]2(C)OC2C1C (stereo not given in full) | inactive | 
32 | C[C@@H]1C(=O)NC2=Nc3cccc(Cl)c3CN21 | inactive | 
33 | CO/N=C(\C(=O)N[C@@H]1C(=O)N2C(C(=O)O)=C(C[N+]3(C)CCCC3)CS[C@H]12)c1csc(N)n1 | inactive | 
34 | CC/C(=C(/CC)c1ccc(OP(=O)(O)O)cc1)c1ccc(OP(=O)(O)O)cc1 | inactive | 
35 | C=CC1=C(C(=O)O)N2C(=O)[C@@H](NC(=O)/C(=N\O)c3csc(N)n3)[C@H]2SC1 (stereo in doubt) | inactive | 
36 | N=C(N)n1cccn1 | inactive | 
37 | CO/N=C(\C(=O)N[C@@H]1C(=O)N2C(C(=O)O)=C(COC(C)=O)CS[C@H]12)c1csc(N)n1 (stereo in doubt) | inactive | 
38 | C=CC[N+]1([C@H]2C[C@H]3[C@@H]4CC[C@H]5C[C@H](O)[C@@H](N6CCOCC6)C[C@]5(C)[C@H]4CC[C@]3(C)[C@H]2OC(C)=O)CCCC1 | inactive | 
39 | Oc1ccc(Cl)c2c1CCC2 | inactive | 
40 | CSCCC(N)C(=O)O (stereo not given) | inactive | 
